Measured values reported in PubChem BioAssay AID1745848 (National Center for Advancing Translational Sciences (NCATS), 2022).
Among all 2,100 compounds or so, about 940 (45%) were called active. Another 48% or so got no clear call; they are omitted. The call rests on the fitted dose curve; in most records, active means well fitted inhibition curve with a large enough effect; inconclusive means small, poorly fitted or top-dose-only effect; inactive means no such curve, though single readings can be large or run the other way. The set was probably picked from earlier hits. This is one part of the list.

Assay: Confirmatory qHTS for Inhibitors of ATXN expression; further: nearly all actives have a fitted effect of over 65% in size
Settings: ATXN2-luciferase reporter cells, luminescence, 24 h; series mostly up to 11.5 µM
Method in brief: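 Cells carrying ATXN2-luciferase reporter exposed 24 h at 37 C to compound. Viability then read by CellTiter-Fluor (25 uM GF-AFC, 30 min), followed by SteadyGlo luminescence; medium-only wells set 100% inhibition.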
Potency means the concentration at half of the fitted maximal effect.

Row | SMILES | Potency
1 | O=C(N/N=C/c1cc(O)ccc1Br)c1cccnc1 | 3.16 µM (active)
2 | COC(=O)c1cn(NC(=O)c2cc([N+](=O)[O-])ccc2F)c(=O)c2ccccc12 | 2 µM (active)
3 | O=C(NCC(=O)N1CC(O)CC1C(=O)N1CCCC1C(=O)OCc1ccccc1)OCc1ccccc1 (configuration not stated) | 3.16 µM (active)
4 | Cn1c(NCCN2CCCC2)nc2cc(-c3ccsc3)sc2c1=O | 28.2 µM (active)
5 | O=C(NC1=CC(=O)c2ccccc2C1=O)c1ccccc1 | 14.1 µM (active)
6 | COc1ccccc1-c1cc(NC=O)c2ncc(-c3ccc(F)cc3)n2c1 | 22.4 µM (active)
7 | CC(C)C[C@H](N)c1cn([C@@H](CCCCN)C(=O)N2CCNCC2)nn1 | inactive
8 | CCCC(NCC(O)COc1ccc(-c2ccccc2)cc1)c1ccccc1 (configuration not stated) | 25.1 µM (active)
9 | CCCCCCc1cc2cc(C(=O)Nc3ccccc3)c(=O)oc2cc1O | 0.794 µM (active)
10 | CCOc1ccc(NCc2cccn2-c2nnc(N3CCC(C(=O)NCCCN4CC(C)CC(C)C4)CC3)s2)cc1 (configuration not stated) | 3.16 µM (active)
11 | Oc1c(C(Nc2ccccn2)c2cccnc2)cc(Cl)c2cccnc12 (configuration not stated) | 12.6 µM (active)
12 | O=C(N/N=C/c1cc([N+](=O)[O-])ccc1O)c1ccc(COc2ccc3c(c2)CCC3)o1 | 3.55 µM (active)
13 | COc1cccc(/C=N/NC(=O)CNC(=O)C2COc3ccccc3O2)c1O (configuration not stated) | 8.91 µM (active)
14 | CCC(=O)NC(c1ccco1)c1cc(Cl)c2cccnc2c1O (configuration not stated) | 2.82 µM (active)
15 | NC(Cc1ccc(F)cc1)c1csc(Nc2cc(NCc3ccco3)ncn2)n1 (configuration not stated) | inactive
16 | O=c1[nH]c(CN2CCN(c3ncccn3)CC2)nc2c(Br)cc(Br)cc12 | 2.82 µM (active)
17 | Cc1ccc2nc(NC(=O)CSCC(=O)OCC(=O)c3ccc(Br)cc3)sc2c1 | 3.55 µM (active)
18 | COc1ccc(O)c(/C=N/NC(=O)c2ccc(OCc3cccc(Br)c3)cc2)c1 | 0.891 µM (active)
19 | COc1ccc(CNc2ncnc3c2[nH]c2ccccc23)cc1 | 8.91 µM (active)
20 | COc1cccc(-c2cc3nc(-c4ccccc4)cc(N4CCN(C(=O)c5ccoc5)CC4)n3n2)c1 | 2.82 µM (active)
21 | Cc1cccc(NC2=Nc3ccccc3N3C2=Nc2c(c(C)nn2-c2ccccc2)C3c2ccc(O)c(O)c2)c1 (configuration not stated) | 3.55 µM (active)
22 | CN(C)CCNC(=O)c1ccc(Cl)c2cc3ccccc3nc12 | 6.31 µM (active)
23 | Cc1cnc(NC(=O)CN2CCN(c3ccccn3)CC2)s1 | 5.62 µM (active)

Row | SMILES | Potency
24 | CCN1CCN(c2ccc(S(=O)(=O)N3CCCCC3)cc2NC(=O)/C=C/c2ccc([N+](=O)[O-])cc2)CC1 | 2 µM (active)
25 | COc1ccccc1OCCN1CSC(=S)N(C)C1 | 17.8 µM (active)
26 | CN(C)CCNc1ncnc2c1sc1nc(N3CCCC3)c3c(c12)CC(C)(C)OC3 | 25.1 µM (active)
27 | Cc1cccc(C2=NN(c3ccccc3)[C@H](CO)[C@H]2c2ccc(Cl)cc2)c1 | inactive
28 | O=C(NCC1CCCO1)c1cccc(Oc2ccc([N+](=O)[O-])cc2Cl)c1 (configuration not stated) | inactive
29 | CCN(CC)CCNC(=O)CCc1c(C)nc2c(c(C)nn2-c2ccc(C)cc2)c1C | 3.16 µM (active)
30 | COc1cccc2c1C(CO)N1C(C#N)C3CC(C(=O)O)C(C1C2)N3C (configuration not stated) | 0.282 µM (active)
31 | CC(NC(=O)Nc1cccc([N+](=O)[O-])c1)c1ccc2c(c1)OCO2 (configuration not stated) | inactive
32 | COc1cccc(/C=N/NC(=O)c2c(-c3ccccc3)noc2C)c1O | 0.708 µM (active)
33 | COc1cccc(/C=N/NC(=O)c2cc3c(OC)cccc3[nH]2)c1O | 2.24 µM (active)
34 | CC(C)CC(NC(=O)c1ccc(Cl)cc1)C(=O)OCC(=O)c1ccc2c(c1)NC(=O)CO2 (configuration not stated) | 28.2 µM (active)
35 | CN1CCN(c2cc(-c3cc(O)c4ncccc4c3)ccn2)CC1 | 12.6 µM (active)
36 | O=C(Nc1c(Cl)cccc1Cl)Oc1cccc2cccnc12 | 10 µM (active)
37 | CCCn1ncc(CN2CCC(C(=O)Nc3cccc(-c4cccc(F)c4)c3)CC2)c1C | 28.2 µM (active)
38 | NNC(=O)c1sc2cc(C(F)(F)F)cnc2c1-c1cccs1 | 28.2 µM (active)
39 | CCn1c(C)nc2cc(C(=O)N/N=C(\C)c3ccc(OC)cc3O)ccc21 | 15.8 µM (active)
40 | CC(C)(C)c1cc(C(=O)NN)n(Cc2ccc(Cl)cc2Cl)n1 | 15.8 µM (active)
41 | CC(=O)Nc1sc2c(c1-c1nc3ccccc3s1)CN(C(C)C)CC2 | 10 µM (active)
42 | COc1cc2[nH]c(=O)n(CCCCCC(=O)N3CC=C(c4ccccc4)CC3)c(=O)c2cc1OC | 3.16 µM (active)
43 | CC(OC(=O)c1cc(Br)ccc1O)C(=O)Nc1ccc(S(=O)(=O)N2CCCC2)cc1 (configuration not stated) | 28.2 µM (active)
44 | Cc1cc(C(=O)N/N=C/c2cc(Br)cc([N+](=O)[O-])c2O)c2ccccc2n1 | 3.16 µM (active)
45 | CC(=O)N1CCCc2cc(S(=O)(=O)N3CCCC(C(=O)N4CCN(c5cc(C)ccc5C)CC4)C3)ccc21 (configuration not stated) | 3.16 µM (active)
46 | COc1ccc(C(=O)N/N=C/c2cc(Br)ccc2O)cc1OC | 3.16 µM (active)

Row | SMILES | Potency
47 | Cn1nnnc1Sc1ncnc2scc(-c3ccsc3)c12 | 14.1 µM (active)
48 | CC(=O)c1ccc(N2CCN(CC(O)COC(c3ccccc3)c3ccccc3)CC2)cc1 (configuration not stated) | inactive
49 | S=C(Nc1ccccc1)Nc1ccc(OCc2ccc(Cl)cc2Cl)cc1 | 2.51 µM (active)
50 | Cc1cc(C)cc(NC(=O)c2ccc([N+](=O)[O-])o2)c1 | 2.82 µM (active)
51 | Cc1ccc2cc(C3C(C#N)=C(N)Oc4c3ccc3cccnc43)c(=O)[nH]c2c1 (configuration not stated) | 6.31 µM (active)
52 | CN(C)CCNC(=O)c1cccc2[nH]c(-c3ccncc3)nc12 | 2.82 µM (active)
53 | CC(C)Cn1c(/C=N/Nc2nc3ccccc3[nH]2)nc2ccccc21 | 8.91 µM (active)
54 | COc1ccccc1NCC(=O)N/N=C/c1c(O)ccc2ccccc12 | 3.16 µM (active)
55 | CCOc1ccc(-n2c(-c3ccccc3)c[n+]3c2CCCCC3)cc1 | 8.91 µM (active)
56 | COC(/C(=N/O)c1ccc(Cl)cc1)c1ccccc1 (configuration not stated) | inactive
57 | Cc1c(C(=O)NCc2ccc(C(F)(F)F)cc2)sc(=O)n1Cc1cccc(F)c1 | inactive
58 | COC(=O)c1cc(=O)n(CCc2ccc(OC)c(OC)c2)c(=Nc2ccc(F)c(Cl)c2)s1 | 3.16 µM (active)
59 | CCCC(=O)Nc1ccc2nc(SCC(=O)N3CCCC3)sc2c1 | inactive
60 | OCCN1CCN(C2CCC(c3ccc(F)cc3)c3ccc(F)cc32)CC1 (configuration not stated) | 25.1 µM (active)
61 | O=C(CSc1nnnn1-c1ccccc1)Nc1nsc(-c2ccccc2)n1 | inactive
62 | CCSc1ccc(-c2cc(NC=O)c3ncc(-c4cccc(C(=O)NCCN(C)C)c4)n3c2)cc1 | 3.16 µM (active)
63 | Cc1cc(C)n(-c2ccc(C(=O)N3CCN(S(=O)(=O)c4cccc(Br)c4)CC3)cc2)n1 | inactive
64 | C[C@@H]1ON(C)[C@H]2C[C@H]3c4[nH]c5ccc(-c6ccc7c(c6)OCO7)cc5c4CCN3C(=O)[C@@H]12 | 15.8 µM (active)
65 | CN1C/C(=C/c2cccnc2)C(=O)/C(=C/c2cccnc2)C1 | inactive
66 | Cn1nccc1C(=O)N1CCCC(C(=O)c2cccc3ccccc23)C1 (configuration not stated) | inactive
67 | O=C(CNc1ccc(F)cc1)N/N=C/c1c(O)ccc2ccccc12 | 3.16 µM (active)
68 | Oc1c(C(Nc2cccc(C(F)(F)F)c2)c2ccncc2)ccc2cccnc12 (configuration not stated) | 3.55 µM (active)
69 | CC(C)n1c(NCc2cc(Cl)ccc2O)nc2ccccc21 | inactive

Row | SMILES | Potency
70 | CC(=O)Nc1cccc(-c2ccnc3c2CC(C)(C(=O)Nc2ccc(Cl)cc2)O3)c1 (configuration not stated) | 10 µM (active)
71 | O=C(Cn1cnc([N+](=O)[O-])c1)Nc1cc(Oc2ccc(Cl)cc2Cl)cc([N+](=O)[O-])c1 | 2.82 µM (active)
72 | Cc1cc(C)c2nc(N(CCCN(C)C)C(=O)c3ccc4c(c3)OCCO4)sc2c1 | 28.2 µM (active)
73 | Cc1c(C(=O)Nc2ccc(-c3nnc4n3CCCCC4)cc2)oc2c1ccc1ccccc12 | 3.16 µM (active)
74 | c1cc2c(cc1-c1cnc3n1CCC3)OCCO2 | 12.6 µM (active)
75 | CC[n+]1c(/C=C/c2c[nH]c3ccccc23)ccc2cc(C)ccc21 | 7.94 µM (active)
76 | O=C(CNC(=O)c1ccc(F)cc1)N/N=C/c1cc(Br)ccc1OC(=O)/C=C/c1ccco1 | 15.8 µM (active)
77 | CCOC(=O)c1ccc(NC(=O)c2nc[nH]c2C(=O)N[C@H](C)c2ccccc2)cc1 | inactive
78 | CC(C)c1ccc(S(=O)(=O)c2cc3cc(Br)ccc3oc2=O)cc1 | 25.1 µM (active)
79 | COc1cccc(-c2ccc(NC(=O)C3CCCN(Cc4cnn(C(C)C)c4)C3)cc2)c1 (configuration not stated) | 3.16 µM (active)
80 | O=C(Nc1nnc(C2CC2)o1)c1ccc(S(=O)(=O)N2CCCc3ccccc32)cc1 | 7.08 µM (active)
81 | O=C(CCCN1C(=O)/C(=C/c2ccccc2Cl)SC1=S)NNC(=O)c1ccc(Cl)cc1Cl | 1.58 µM (active)
82 | C=CCc1ccccc1OCC(=O)N/N=C/c1ccc(OC(C)=O)cc1OC(C)=O | 15.8 µM (active)
83 | CC1=NN(c2nc3ccccc3[nH]2)C(=O)C1Cc1ccccc1 (configuration not stated) | 2 µM (active)
84 | COc1ccccc1N1CCN(C(=O)c2cc3c(C)nc4ccccc4c3o2)CC1 | 3.55 µM (active)
85 | COc1ccccc1-c1cc2nc(-c3ccccc3)cc(N3CCN(C(=O)c4ccco4)CC3)n2n1 | 12.6 µM (active)
86 | COc1cccc(/C=N/Nc2ncc(C(F)(F)F)cc2Cl)c1O | 1.58 µM (active)
87 | Cc1ccc(O)c(CNCCNCc2cc(C)ccc2O)c1 | 14.1 µM (active)
88 | CS(=O)(=O)Nc1ccccc1C(=O)Nc1cc(Cl)cc(Cl)c1 | 2.51 µM (active)
89 | CCn1c2ccccc2c2cc(/C=N/NC(=O)c3ccccc3)ccc21 | 3.16 µM (active)
90 | COc1ccc(-c2csc(N(CCCN(C)C)C(=O)c3ccccc3Cl)n2)cc1 | 3.16 µM (active)
91 | O=C(N/N=C/c1ccccc1O)C1CCCC1 | 28.2 µM (active)
92 | CC(C)CC(N)c1csc(NC(=O)Nc2ccccc2C(C)(C)C)n1 (configuration not stated) | 3.16 µM (active)
